# Data reported in PubChem BioAssay (EPA / NIEHS).
# Calls of active or inactive are those of the source. The calls were made as follows: active = hit-call score of the fitted dose curve at least 0.9, where 1 is the maximum; inactive = score below 0.9.
# Read-out: Cyclin Dependent Kinase Inhibitor 1A (CDKN1A), CDKN1A (gene 1026)
# Assay: LTEA_HepaRG_CDKN1A: Life Technologies and Expression Analysis (LTEA) Assay for Cyclin Dependent Kinase Inhibitor 1A (CDKN1A) using HepaRG (AID 2283450)
# Conditions: mRNA level, 48 h; actives raise or lower the signal
# Experimental: LTEA_HepaRG is a cell based, multiplexed-readout assay that uses HepaRG, a human liver cell line, with measurements taken at 48 hours after chemical dosing on a 96-well plate.LTEA_HepaRG_CDKN1A is one of 102 assay component(s) measured in the LTEA HepaRG cell culture assay. It is a marker of Cell proliferation, survival, death.Data from the assay component LTEA_HepaRG_CDKN1A was analyzed into 1 endpoint. This assay endpoint, LTEA_HepaRG_CDKN1A, was analyzed with bidirectional fitting relative to DMSO as the negative control and baseline of activity. Using a type of inducible reporter, measures of mRNA induction for gain or loss-of-signal activity can be used to understand regulation of transcription factor activity. To generalize the intended target to other relatable targets, this assay endpoint is annotated to the cell cycle intended target family, where the subfamily is Cell proliferation, survival, death.
# A total of 1060 chemcials from the ToxCast library were tested in eight-point concentration-response experiments. Cell culture and cytotoxicity assays were conducted at Thermo Fisher Scientific's Custom Services facility (Madison, WI). A single lot of human HepaRG cells (Thermo Fisher Scientific, Frederick, MD) was used for the cell culture experiments. 96-well format collagen type I coated plates of human HepaRG cells were prepared using established methods. Briefly, cryopreserved HepaRG cells were thawed, plated at a density of approximately 100,000 cells/well in HepaRG Thaw, Plate, and General Purpose media (HPRG770, Thermo Fisher Scientific), and incubated for 48 hours. 0.5% DMSO was selected as vehicle control to balance the requisite need of DMSO in HepaRG cultures to maintain differentiation (for example, baseline metabolism, proportions of hepatocytes vs. cholangiocytes), while enabling further hepatic receptor pathway activation (for example, PXR and CAR) in response to chemical exposure. 48 hours after plating, the culture medium was replaced with HepaRG Serum-Free Incudtion Media. Cells were exposed to each test chemical in duplicate and maintained in CO2 incubators for another 48 hours. Chemical plates were thawed to room temperature and 200x concentrations of treatment groups were prepared. 8-point conentration-reponse curves were made with the highest exposure at 100 uM, followed by half-log dilutions, all in 0.5% DMSO. Each test plate contained variouse controls, induction positive controls (1mM phenobarbital), cytotoxicity positive controls ([…] aflatoxin B1), vehicle controls (0.5% DMSO), and total lysis controls (0.5% DMSO). Cell morphology images were taken using an Essen IncuCyte FLR automated microscope, with six 96-well plates imaged in about 24 minutes. Images were captured and exported and JPEG files. Spent culture media was transfered to black-well plates for the LDH assay, and remaining media was sorted at -80 C for later use. Cells were treated with RLT buffer and frozen until shipped for gene expression analysis. Total RNA was isolated from the cell suspension in 75 uL of Buffer RLT (Qiagen, Germantown, MD 20874) by Quintiles/Expression Analysis (Durham, NC) using a custom isolation procedure. Total RNA from each plate well was transferred to a preamplification plate. Fluidigm's 96.96 Dynamic ArrayTM (Fluidigm, Amsterdam, the Netherlands) technology was used for gene expression analyses by quantitative reverse transcription polymerase chain reaction (qRT-PCR, performed by Quintiles/Expression Analysis, Durham, NC)89. Standard TaqManTM Assays (Applied Biosystems/ThermoFisher Scientific, Foster City, CA) were used to assess the expression of 93 genes selected based on their selectivity and sensitivity to important hepatic receptors known to be modulated by environmental chemicals; importance in human hepatocyte functionality; and hepatotoxicity. […]
SMILES,AC50,outcome
CCN(Cc1cccnc1)C(=O)c1cccc(Cl)c1[C@]1(C)C(=O)N(Cc2ccc(OC)cc2OC)c2ccc(Cl)cc21,11.6 µM (active),–
CC(O)CC(C)(C)O (stereo not given),–,inactive
O=C(O)c1ccccc1C(=O)OCc1ccccc1,–,inactive
CCCCCCCCCCCCO,–,inactive
COc1cc(C(=O)NC2CCN(C)CC2)ccc1Nc1ncc2c(n1)N(C1CCCC1)CC(F)(F)C(=O)N2C,–,inactive
Cc1cn([C@H]2C[C@H](N=[N+]=[N-])[C@@H](CO)O2)c(=O)[nH]c1=O,–,inactive
CCCCCCCCCC(=O)O,–,inactive
CCCOC(=O)c1cc(O)c(O)c(O)c1,–,inactive
O=c1[nH]sc2ccccc12,–,inactive
Cc1cc2c(cc1C(F)(F)F)N(C(=O)Nc1ccc(Oc3cccnc3C)nc1)CC2,–,inactive
CCCCCCCCN(C)CCCCCCCC,–,inactive
O=C1O[C@H]([C@@H](O)CO)C(O)=C1O,–,inactive
CC(C)(C)c1cc(/C=C2\SC(N)=NC2=O)cc(C(C)(C)C)c1O,22.2 µM (active),–
CCO[Si](CCCNC(N)=O)(OCC)OCC,–,inactive
Cc1occc1C(=O)Nc1ccc(C(=O)N2CCC(F)(F)/C(=C\C(=O)N3CCC(N4CCCCC4)CC3)c3ccccc32)cc1,–,inactive
Clc1ccccc1C(c1ccccc1)(c1ccccc1)n1ccnc1,91.2 µM (active),–
c1ccc(C[n+]2cccc3ccccc32)cc1,50 µM (active),–
O=C1CCC(C2CCCCC2)CC1,–,inactive
CCCCCc1ccc(N)cc1,–,inactive
c1ccc2n[nH]nc2c1,–,inactive

SMILES,AC50,outcome
Oc1ccccc1,–,inactive
OC12N=C(c3ccccc3)SC1Cc1cc(Cl)ccc12 (stereo not given),–,inactive
CC1=CC(=O)/C(=C(/C)O)C(=O)O1,–,inactive
CCCCCCCCOc1ccc(C(=O)c2ccccc2)c(O)c1,–,inactive
Cc1cccc2ccccc12,–,inactive
CC(C)(C)c1csc(-c2cc3cc(OCc4ccccc4CC(=O)O)ccc3o2)n1,–,inactive
CN(C)c1ccc(C(=C2C=CC(=[N+](C)C)C=C2)c2ccc(N(C)C)cc2)cc1,–,inactive
COc1ccc2cc(S(=O)(=O)N[C@H](CC(=O)N[C@H](Cc3ccc(CN4[C@H](C)CCC[C@@H]4C)cc3)C(=O)N(C)C(C)C)c3ccc4c(c3)OCO4)ccc2c1,–,inactive
Cc1oc2c(NC(=O)c3c(Cl)cccc3Cl)cccc2c1C(C)(C)O,–,inactive
O=CCCCC=O,–,inactive
CN1C(=O)N(c2ccccc2Br)Cc2cnc(Nc3ccc4c(c3)OCC(CO)O4)nc21 (stereo not given),–,inactive
Oc1ccc2ccccc2c1,–,inactive
O=c1c(-c2ccc(O)cc2)coc2cc(O)cc(O)c12,–,inactive
CCN(CC)C(=O)c1cc(S(=O)(=O)Cc2ccccc2)c(N2CCC(c3ccccc3)CC2)cc1N(CC)CCN(C)C,–,inactive
CN(C)C(=O)C1(N2CCCCC2)CCN(CC[C@@]2(c3ccc(Cl)c(Cl)c3)CN(C(=O)c3ccccc3)CCO2)CC1,84.3 µM (active),–
CC/C(=C(/CC)c1ccc(O)cc1)c1ccc(O)cc1,–,inactive
O=c1ccc2ccccc2o1,–,inactive
CN(C[C@@H](CC[N+]12CCC(C3CCCCC3)(CC1)CC2)c1ccc(Cl)c(Cl)c1)C(=O)c1cc(C(F)(F)F)cc(C(F)(F)F)c1,–,inactive
C[C@]12CC[C@@H]3c4ccc(O)cc4CC[C@H]3[C@@H]1CC[C@H]2O,50 µM (active),–
O=C(Nc1ccc(Cl)cc1)Nc1ccc(Cl)c(Cl)c1,–,inactive
